In PubChem BioAssay (NCATS):
Values joined by “and” are separate entries in the source; they are usually repeats but may differ in a detail not shown here. Identical values can stand only once. Records with an inconclusive call do not appear. Active and inactive are the calls of the source. Unless noted, the call rests on the fitted dose curve.

Columns and labels:
[1] = biological target: DNA dC->dU-editing enzyme APOBEC-3G (Homo sapiens) (UniProt Q9HC16); test: qHTS for inhibitors of Vif-A3G interactions: Validation (AID 588379; active means well fitted curve in the direction sought with a large enough effect; an effect the other way counts as inactive or inconclusive; further: 0% is about no effect)
Method in brief: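 HeLa cells stably expressing Vif and A3G-eYFP, 700 cells/well, incubated overnight at 37 deg C, then exposed to compound overnight at 37 deg C. Inhibition of Vif-mediated degradation read as increased yellow fluorescence (Ex 488/Em 500-530) by laser-scanning cytometry.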

[2] = qHTS for Inhibitors of ATXN expression: Validation (AID 588378; active means well fitted curve in the direction sought with a large enough effect; an effect the other way counts as inactive or inconclusive; further: potency means the concentration at half of the fitted maximal effect; nearly all actives have a fitted effect of over 75% in size)
Method in brief: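 Luminescence from an ATXN2-FFLuc reporter in HEK293 cells served as read-out after 24 h compound treatment at 37 degrees C; CellTiter-Fluor fluorescence was recorded first to assess viability.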

[3] = biological target: Glucocorticoid receptor (Homo sapiens) (UniProt P04150); test: qHTS assay for small molecule antagonists of glucocorticoid receptor signaling (AID 588533; active means well fitted inhibition curve with a large enough effect in the signal ratio, with a control signal flat, not every such curve was filed as active; the % refers to the signal ratio; further: potency means the concentration at half of the fitted maximal effect)
Method in brief: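 Antagonist-mode qHTS: compound titrations added to GRE-bla HeLa cells, then dexamethasone 2 nM final; 18 h, 37 C. CCF4 FRET fluorescence normalized to dexamethasone and DMSO; IC50 from Hill fit.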

[4] = biological target: Bile acid receptor (Homo sapiens) (UniProt Q96RI1); test: qHTS assay for small molecule agonists of farnesoid X receptor signaling (AID 588527); details: HEK293T FXR-UAS-bla, beta-lactamase ratio, 16 h; stronger effect = higher value;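 further: series mostly up to about 77 µM; 0% = vehicle basal and 100% = reference agonist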
Method in brief: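 FXR-UAS-bla HEK293T cells (10% dialyzed FBS) preincubated 5-7 h at 37 C, then compounds at up to 92 uM for 16 h at 37 C. CCF4 beta-lactamase read-out after 2 h RT. Normalized to chenodeoxycholic acid (100 uM) and DMSO; Hill fit gave EC50 and efficacy.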

[5] = biological target: Peroxisome proliferator-activated receptor delta (Homo sapiens) (UniProt Q03181); test: qHTS assay for small molecule agonists of peroxisome proliferator-activated receptor delta signaling (AID 588534);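 further: 0% = DMSO basal wells and 100% = positive control agonist at 10 µM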
Method in brief: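 Cells carrying a PPAR-delta beta-lactamase reporter were treated with compounds for 18 h at 37 °C in agonist mode. CCF4 fluorescence was read after 2 h; EC50 and efficacy from Hill fits.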

[6] = biological target: Estrogen receptor (Homo sapiens) (UniProt P03372); test: qHTS assay for small molecule antagonists of estrogen receptor alpha signaling (AID 588513; active means well fitted curve in the direction sought with a large enough effect in the signal ratio, with a control signal flat, not every such curve was filed as active; the % refers to the signal ratio; further: on the % scale 0 is the no-effect control and ±100 the full control effect)
Method in brief: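 ER-alpha-UAS-bla GripTite HEK 293 cells in medium with 2% charcoal/dextran-treated FBS were preincubated 4 h at 37 C, dosed with compound (1:2 titration), stimulated with 0.5nM 17-beta-estradiol for 18 h, then read by CCF4 beta-lactamase fluorescence.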

[7] = biological target: Ubiquitin carboxyl-terminal hydrolase 1 (Homo sapiens) (UniProt O94782); test: Inhibitors of USP1/UAF1: Pilot qHTS (AID 504865; active means well fitted curve in the direction sought with a large enough effect; an effect the other way counts as inactive or inconclusive;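 further: rhodamine fluorescence freed from ubiquitin-rhodamine substrate followed over time; top concentration of the series differs between compounds; on the % scale 0 is the no-effect control and ±100 the full control effect; nearly all actives have a fitted effect of over 35% in size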)
Method in brief: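 USP1/UAF1 complex (1nM) preincubated with compound 15 min at room temperature, then Ub-Rho substrate (150nM final) added. Fluorescence read kinetically at 480/540 nm, 6 reads every 60 seconds. Buffer: 50mM HEPES pH 7.8, 0.5mM EDTA, 0.1 mg/ml BSA, 1mM TCEP, 0.01% Tween-20.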

[8] = biological target: Estrogen receptor (Homo sapiens) (UniProt P03372); test: qHTS assay for small molecule agonists of estrogen receptor alpha signaling (AID 588514);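 further: 0% = vehicle only and 100% = reference agonist; nearly all actives have a fitted effect of over 70% in size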
Method in brief: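 ER-alpha-UAS-bla GripTite HEK293 cells, 5000/well in 2% charcoal/dextran-stripped FBS medium, treated with compound titrations 18 h at 37 C. CCF4 beta-lactamase read by fluorescence after 2 h RT; normalised to 20 nM 17-beta-estradiol (100%) and DMSO (0%), Hill fit for EC50 and efficacy.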

[9] = biological target: Bile acid receptor (Homo sapiens) (UniProt Q96RI1); test: qHTS assay for small molecule antagonists of farnesoid X receptor signaling (AID 588526); further: on the % scale 0 is the no-effect control and ±100 the full control effect
Method in brief: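 Antagonist mode: titrated compounds tested against chenodeoxycholic acid stimulation (normalized to 50 uM CDCA and DMSO) in GeneBLAzer HEK293T cells for 16 h. Beta-lactamase read by CCF4 fluorescence; IC50 from Hill fits.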

[10] = biological target: Glucocorticoid receptor (Homo sapiens) (UniProt P04150); test: qHTS assay for small molecule agonists of glucocorticoid receptor signaling (AID 588532; active means well fitted curve in the direction sought with a large enough effect in the signal ratio, with a control signal flat; the % refers to the signal ratio;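 further: 100% = dexamethasone at 0.1 µM and 0% = DMSO only wells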); details: HeLa MMTV-bla, beta-lactamase ratio, agonist, 18 h; stronger effect = higher value; percent of dexamethasone control, DMSO zero
Method in brief: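 MMTV-bla HeLa beta-lactamase reporter cells in 1% charcoal/dextran FBS medium, compounds up to 92 uM for 18 h at 37 C, CCF4 readout; normalized to 0.1 uM dexamethasone (100%), EC50 and efficacy from Hill fits.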

[11] = biological target: Peroxisome proliferator-activated receptor gamma (Homo sapiens) (UniProt P37231); test: qHTS assay for small molecule agonists of peroxisome proliferator-activated receptor gamma signaling (AID 588536; active means well fitted curve in the direction sought with a large enough effect in the signal ratio, with a control signal flat, not every such curve was filed as active; the % refers to the signal ratio;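 further: 0% = DMSO basal wells and 100% = rosiglitazone at 2 µM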)
Method in brief: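 GeneBLAzer PPAR-gamma-UAS-bla HEK293 cells in 1% charcoal/dextran-treated FBS medium were treated 16 h at 37 C with compounds. Beta-lactamase activity was read by CCF4 ratio (460/530 nm). Response was normalized to 2 uM rosiglitazone (100%) and DMSO, then Hill-fitted for EC50 and efficacy.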

[12] = biological target: Peroxisome proliferator-activated receptor gamma (Homo sapiens) (UniProt P37231); test: qHTS assay for small molecule antagonists of peroxisome proliferator-activated receptor gamma signaling (AID 588537; active means well fitted inhibition curve with a large enough effect in the signal ratio, with a control signal flat, not every such curve was filed as active; the % refers to the signal ratio;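 further: reporter cells co-stimulated with 50 nM rosiglitazone agonist during compound treatment; % of control where 0% means no effect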)
Method in brief: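 PPARγ-UAS-bla HEK293 cells (3000/well) in 1% charcoal/dextran-stripped FBS are treated with compound, then stimulated with 50 nM rosiglitazone for 16 h at 37 °C. Read-out is CCF4 β-lactamase fluorescence after 2 h at RT. IC50 comes from Hill fits normalised to rosiglitazone and DMSO.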

[13] = biological target: Vitamin D3 receptor (Homo sapiens) (UniProt P11473); test: qHTS assay for small molecule antagonists of vitamin D receptor signaling (AID 588541);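 further: receptor activated by calcitriol during compound treatment; series mostly up to about 77 µM; on the % scale 0 is the no-effect control and ±100 the full control effect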
Method in brief: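 VDR-UAS-bla HEK293T cells in 2% charcoal-stripped FBS were stimulated with 1-alpha,25-dihydroxyvitamin D3 (3 nM final) plus compound for 16 h at 37 C. The beta-lactamase CCF4 readout was normalized to 50 nM agonist and DMSO, and Hill fits gave IC50.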

[14] = qHTS assay for small molecule antagonists of peroxisome proliferator-activated receptor delta signaling (AID 588535; active means well fitted inhibition curve with a large enough effect in the signal ratio, with a control signal flat, not every such curve was filed as active; the % refers to the signal ratio;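 on max response: cells co-treated with a PPAR-delta agonist as stimulator during compound exposure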); details: HEK293T PPARd-UAS-bla, beta-lactamase FRET ratio, 18 h; 460 nm channel
Method in brief: (§1)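 Antagonist-mode beta-lactamase reporter (GeneBLAzer PPAR-delta-UAS-bla) in HEK293T cells, 2% charcoal/dextran FBS, 4000 cells/well. Compound titrations, 18 h at 37 C; CCF4 ratio read, IC50 and efficacy from Hill fits.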

[15] = biological target: Peroxisome proliferator-activated receptor delta (Homo sapiens) (UniProt Q03181); test: as above
Method in brief: as §1

Sequence of Ubiquitin carboxyl-terminal hydrolase 1 (Homo sapiens) (O94782 whole entry, looked up): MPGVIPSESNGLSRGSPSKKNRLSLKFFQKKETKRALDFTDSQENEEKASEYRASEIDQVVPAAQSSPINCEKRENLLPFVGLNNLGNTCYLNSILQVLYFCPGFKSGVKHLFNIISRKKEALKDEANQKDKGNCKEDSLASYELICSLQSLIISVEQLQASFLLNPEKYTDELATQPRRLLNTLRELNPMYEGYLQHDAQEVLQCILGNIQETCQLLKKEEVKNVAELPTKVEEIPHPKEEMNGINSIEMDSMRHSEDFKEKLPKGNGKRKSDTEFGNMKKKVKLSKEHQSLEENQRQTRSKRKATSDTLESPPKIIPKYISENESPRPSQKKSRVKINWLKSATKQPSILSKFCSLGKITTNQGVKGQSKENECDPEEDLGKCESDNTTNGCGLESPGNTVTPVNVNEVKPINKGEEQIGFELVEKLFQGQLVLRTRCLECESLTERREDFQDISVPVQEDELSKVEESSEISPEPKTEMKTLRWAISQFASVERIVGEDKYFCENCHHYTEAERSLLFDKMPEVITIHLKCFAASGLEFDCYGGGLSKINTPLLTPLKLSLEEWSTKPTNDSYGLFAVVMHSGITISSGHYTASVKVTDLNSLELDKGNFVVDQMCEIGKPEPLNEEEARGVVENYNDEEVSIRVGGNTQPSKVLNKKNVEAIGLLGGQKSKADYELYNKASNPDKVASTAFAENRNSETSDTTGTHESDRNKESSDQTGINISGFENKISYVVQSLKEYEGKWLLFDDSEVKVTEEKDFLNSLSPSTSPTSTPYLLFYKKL
Sequence of DNA dC->dU-editing enzyme APOBEC-3G (Homo sapiens) (Q9HC16 whole entry, looked up): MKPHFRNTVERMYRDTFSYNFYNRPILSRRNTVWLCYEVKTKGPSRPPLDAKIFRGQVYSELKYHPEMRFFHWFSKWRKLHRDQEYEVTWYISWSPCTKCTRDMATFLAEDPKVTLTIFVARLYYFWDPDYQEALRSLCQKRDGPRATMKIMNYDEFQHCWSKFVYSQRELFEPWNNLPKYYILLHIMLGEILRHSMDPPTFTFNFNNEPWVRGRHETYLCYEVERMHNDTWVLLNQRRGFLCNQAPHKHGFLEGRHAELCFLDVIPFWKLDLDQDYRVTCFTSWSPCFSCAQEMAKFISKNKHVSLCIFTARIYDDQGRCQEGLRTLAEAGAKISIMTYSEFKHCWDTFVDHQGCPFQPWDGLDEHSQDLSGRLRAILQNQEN
Sequence of Estrogen receptor (Homo sapiens) (P03372 whole entry, looked up): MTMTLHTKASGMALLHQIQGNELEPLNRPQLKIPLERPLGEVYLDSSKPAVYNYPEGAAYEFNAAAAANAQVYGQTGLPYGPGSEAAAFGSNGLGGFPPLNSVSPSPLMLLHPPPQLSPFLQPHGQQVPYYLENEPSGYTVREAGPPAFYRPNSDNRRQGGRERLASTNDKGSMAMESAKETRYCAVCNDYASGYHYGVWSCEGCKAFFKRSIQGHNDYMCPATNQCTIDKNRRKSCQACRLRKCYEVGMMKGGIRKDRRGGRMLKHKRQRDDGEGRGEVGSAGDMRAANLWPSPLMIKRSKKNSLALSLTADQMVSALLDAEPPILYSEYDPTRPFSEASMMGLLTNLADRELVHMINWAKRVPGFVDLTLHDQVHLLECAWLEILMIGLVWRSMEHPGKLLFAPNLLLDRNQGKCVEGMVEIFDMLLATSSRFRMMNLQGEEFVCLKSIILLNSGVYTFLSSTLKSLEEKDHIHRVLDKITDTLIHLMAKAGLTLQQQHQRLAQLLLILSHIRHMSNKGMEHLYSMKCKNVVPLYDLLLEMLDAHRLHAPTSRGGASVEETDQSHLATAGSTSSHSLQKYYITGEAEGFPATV
Sequence of Bile acid receptor (Homo sapiens) (Q96RI1 whole entry, looked up): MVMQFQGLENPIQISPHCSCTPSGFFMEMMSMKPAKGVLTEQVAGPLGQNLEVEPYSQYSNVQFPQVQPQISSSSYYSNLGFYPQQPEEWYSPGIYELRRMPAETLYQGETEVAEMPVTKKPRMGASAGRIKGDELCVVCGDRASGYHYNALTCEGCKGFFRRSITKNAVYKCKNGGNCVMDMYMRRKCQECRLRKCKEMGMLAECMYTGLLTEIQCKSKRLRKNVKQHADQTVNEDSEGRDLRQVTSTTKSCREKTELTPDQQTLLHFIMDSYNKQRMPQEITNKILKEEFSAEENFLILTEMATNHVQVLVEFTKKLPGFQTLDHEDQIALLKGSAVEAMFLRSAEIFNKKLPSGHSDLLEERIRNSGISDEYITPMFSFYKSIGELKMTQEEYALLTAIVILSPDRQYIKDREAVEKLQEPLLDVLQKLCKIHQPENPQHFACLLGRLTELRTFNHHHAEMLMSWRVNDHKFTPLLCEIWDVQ
Sequence of Peroxisome proliferator-activated receptor gamma (Homo sapiens) (P37231 whole entry, looked up): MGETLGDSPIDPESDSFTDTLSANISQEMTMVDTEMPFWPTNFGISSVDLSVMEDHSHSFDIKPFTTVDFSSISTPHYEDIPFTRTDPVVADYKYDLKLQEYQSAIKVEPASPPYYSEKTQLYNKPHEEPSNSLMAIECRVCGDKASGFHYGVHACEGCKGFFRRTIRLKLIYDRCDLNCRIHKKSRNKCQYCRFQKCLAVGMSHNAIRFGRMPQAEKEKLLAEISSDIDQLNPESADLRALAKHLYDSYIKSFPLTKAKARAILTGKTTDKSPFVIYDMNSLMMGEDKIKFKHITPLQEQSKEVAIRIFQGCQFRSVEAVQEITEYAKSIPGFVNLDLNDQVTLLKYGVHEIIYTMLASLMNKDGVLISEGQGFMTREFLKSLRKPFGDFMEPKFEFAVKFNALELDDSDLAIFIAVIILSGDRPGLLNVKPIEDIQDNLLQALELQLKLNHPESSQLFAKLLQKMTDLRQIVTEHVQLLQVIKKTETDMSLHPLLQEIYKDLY
Sequence of Glucocorticoid receptor (Homo sapiens) (P04150 whole entry, looked up): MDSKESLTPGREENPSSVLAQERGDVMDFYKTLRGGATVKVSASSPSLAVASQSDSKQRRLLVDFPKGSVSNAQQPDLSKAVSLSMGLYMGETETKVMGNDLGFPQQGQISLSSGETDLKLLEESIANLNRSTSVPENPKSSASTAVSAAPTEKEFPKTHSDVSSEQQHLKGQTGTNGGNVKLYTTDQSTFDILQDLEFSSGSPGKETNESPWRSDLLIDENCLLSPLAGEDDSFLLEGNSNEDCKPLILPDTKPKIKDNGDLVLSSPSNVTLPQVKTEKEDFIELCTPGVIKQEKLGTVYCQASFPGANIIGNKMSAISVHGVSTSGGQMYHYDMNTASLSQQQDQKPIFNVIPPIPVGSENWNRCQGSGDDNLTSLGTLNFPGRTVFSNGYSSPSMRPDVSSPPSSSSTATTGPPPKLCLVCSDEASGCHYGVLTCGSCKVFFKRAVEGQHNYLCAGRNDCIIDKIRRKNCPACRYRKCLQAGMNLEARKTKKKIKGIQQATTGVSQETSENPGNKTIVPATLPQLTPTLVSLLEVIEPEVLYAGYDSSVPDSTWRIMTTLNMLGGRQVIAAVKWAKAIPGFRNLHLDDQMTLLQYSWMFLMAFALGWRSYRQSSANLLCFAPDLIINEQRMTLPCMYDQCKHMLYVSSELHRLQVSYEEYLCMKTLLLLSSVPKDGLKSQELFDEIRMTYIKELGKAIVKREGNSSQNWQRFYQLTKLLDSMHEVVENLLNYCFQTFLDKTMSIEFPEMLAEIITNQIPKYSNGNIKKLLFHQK
Sequence of Peroxisome proliferator-activated receptor delta (Homo sapiens) (Q03181 whole entry, looked up): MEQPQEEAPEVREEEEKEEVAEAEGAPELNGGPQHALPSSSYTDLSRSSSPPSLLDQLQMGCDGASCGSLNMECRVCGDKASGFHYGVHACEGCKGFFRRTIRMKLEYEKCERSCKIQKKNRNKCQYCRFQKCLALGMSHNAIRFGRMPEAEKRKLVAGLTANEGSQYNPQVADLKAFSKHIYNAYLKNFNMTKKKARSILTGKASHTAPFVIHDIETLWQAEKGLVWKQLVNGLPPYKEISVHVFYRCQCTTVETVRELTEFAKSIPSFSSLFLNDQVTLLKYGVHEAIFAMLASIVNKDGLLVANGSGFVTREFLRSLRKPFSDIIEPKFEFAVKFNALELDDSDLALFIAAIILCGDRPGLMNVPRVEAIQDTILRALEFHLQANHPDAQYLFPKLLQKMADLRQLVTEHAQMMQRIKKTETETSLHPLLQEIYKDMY
Sequence of Vitamin D3 receptor (Homo sapiens) (P11473 whole entry, looked up): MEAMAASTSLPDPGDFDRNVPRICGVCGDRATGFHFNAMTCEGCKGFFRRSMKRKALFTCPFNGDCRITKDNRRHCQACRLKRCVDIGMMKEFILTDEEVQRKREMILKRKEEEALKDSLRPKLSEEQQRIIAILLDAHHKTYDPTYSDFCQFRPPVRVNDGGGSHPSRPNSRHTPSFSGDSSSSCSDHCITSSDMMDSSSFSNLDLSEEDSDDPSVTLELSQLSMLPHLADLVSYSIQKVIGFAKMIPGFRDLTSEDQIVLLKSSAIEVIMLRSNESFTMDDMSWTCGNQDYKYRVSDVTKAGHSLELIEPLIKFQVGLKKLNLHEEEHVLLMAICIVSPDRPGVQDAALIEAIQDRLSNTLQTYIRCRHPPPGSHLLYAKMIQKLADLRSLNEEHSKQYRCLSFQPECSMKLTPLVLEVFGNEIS

O=C(O)c1nn(Cc2ccc(Cl)cc2Cl)c2ccccc12
inactive: outcome [1]

COc1ccc(C(=O)N2CCCC2=O)cc1
inactive: outcome [1]

COC(=O)C1=C(C)NC(C)=C(C(=O)OC)C1c1ccccc1[N+](=O)[O-]
active: Potency [2] 11.2 µM | Potency [3] 31.6 µM

CC[C@H]1CN2CCc3cc(OC)c(OC)cc3[C@@H]2C[C@@H]1C[C@H]1NCCc2cc(OC)c(OC)cc21
active: Potency [2] 0.282 µM

CNC(=O)Oc1ccc2c(c1)[C@]1(C)CCN(C)[C@@H]1N2C
inactive: activation [4] 1.98% | outcome [5]

NC(N)=NC(=O)c1nc(Cl)c(N)nc1N
inactive: Potency [6]

CCN1CCCC(OC(=O)C(c2ccccc2)c2ccccc2)C1 (centres undefined)
inactive: Potency [7]

O=C1NCN(c2ccccc2)C12CCN(CCCOc1ccc(F)cc1)CC2
inactive: Potency [7] | outcome [1]

CC(Cc1ccccc1)NCc1ccccc1Cl (centres undefined)
inactive: Potency [7]

C[C@H]1C(=O)O[C@@H]2CCN3CC=C(COC(=O)[C@](C)(O)[C@]1(C)O)[C@H]23
inactive: Potency [7] | Potency [6] | Potency [8] | Potency [9] | activation [4] 2.9% | activation [10] 8.93% | Potency [3] | outcome [5] | outcome [11] | Potency [12] | outcome [13]

CCNc1nc(Cl)nc(NCC)n1
inactive: Potency [7] | Potency [8] | Potency [9] | activation [4] -2% | activation [10] 3.33% | Potency [3] | outcome [11] | Potency [12] | outcome [13]

C=CCOC(Cn1ccnc1)c1ccc(Cl)cc1Cl (centres undefined)
-52.6% and -29.4%: max response [14]
inactive: Potency [7] | activation [10] -7.13% and -8.27% | Potency [3] | outcome [5] | Potency [15] | outcome [13]
